Bioassay records deposited in PubChem by National Center for Advancing Translational Sciences (NCATS).
Shown are actives, neighbours in structure and some others; about 11% of the full set was active somewhere.
NPR1 antag: Natriuretic polypeptide receptor (hNpr1) antagonism - Primary qHTS. Atrial natriuretic peptide receptor 1 (Homo sapiens), P16066. HEK293 hNpr1 GloSensor cGMP, ANP-stimulated luminescence. Potency, µM (highest dose often 46.3 µM), hits mostly inhibitors. 76,000 tested, 1.6% active. AID 1347048, 2019; calls by dose curve; note: nearly all actives have a fitted effect of over 60% in size
Target sequence (P16066 whole entry, looked up): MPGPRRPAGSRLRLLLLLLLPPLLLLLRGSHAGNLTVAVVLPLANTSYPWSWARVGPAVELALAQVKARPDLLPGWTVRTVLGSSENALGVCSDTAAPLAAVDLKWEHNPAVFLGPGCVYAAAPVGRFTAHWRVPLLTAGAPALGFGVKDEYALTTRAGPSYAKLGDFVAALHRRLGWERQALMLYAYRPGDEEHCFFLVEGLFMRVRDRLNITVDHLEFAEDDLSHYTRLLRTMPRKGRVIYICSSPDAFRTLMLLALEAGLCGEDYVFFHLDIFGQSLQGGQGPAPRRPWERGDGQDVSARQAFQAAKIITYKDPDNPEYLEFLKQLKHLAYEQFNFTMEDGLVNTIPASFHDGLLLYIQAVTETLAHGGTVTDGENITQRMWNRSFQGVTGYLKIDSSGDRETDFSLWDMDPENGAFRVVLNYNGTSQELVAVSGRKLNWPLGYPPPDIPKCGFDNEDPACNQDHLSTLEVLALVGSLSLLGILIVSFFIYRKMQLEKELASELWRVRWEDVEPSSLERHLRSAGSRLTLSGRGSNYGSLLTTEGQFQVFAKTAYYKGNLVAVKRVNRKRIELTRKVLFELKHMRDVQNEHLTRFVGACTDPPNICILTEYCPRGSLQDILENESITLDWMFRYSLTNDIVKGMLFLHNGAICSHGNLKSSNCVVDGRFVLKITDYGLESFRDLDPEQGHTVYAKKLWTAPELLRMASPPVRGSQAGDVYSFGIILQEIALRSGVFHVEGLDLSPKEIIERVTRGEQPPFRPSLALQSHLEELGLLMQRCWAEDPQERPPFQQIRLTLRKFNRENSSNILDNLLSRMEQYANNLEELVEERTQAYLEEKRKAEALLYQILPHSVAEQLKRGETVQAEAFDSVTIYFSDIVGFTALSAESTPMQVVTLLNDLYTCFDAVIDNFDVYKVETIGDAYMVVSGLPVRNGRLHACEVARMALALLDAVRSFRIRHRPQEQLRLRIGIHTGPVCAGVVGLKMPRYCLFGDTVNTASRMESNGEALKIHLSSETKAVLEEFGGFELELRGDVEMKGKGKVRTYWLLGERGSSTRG
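Compound pre-incubated 30 min at room temperature on GloSensor-loaded HEK293 cells stably carrying hNpr1 and the pGS-40F cGMP biosensor. Stimulation uses hNppA at 0.1 nM final; luminescence is taken at baseline and 20 min post-agonist.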
HEK cytotox: Cytotoxic Profiling in HEK 293 Cell Line of Diverse Libraries Using Quantitative High-Throughput Screening; HEK 293 viability, ATP luminescence (CellTiter-Glo), 48-72 h; Potency, µM (series often up to 115 µM), actives largely listed as inhibitors; 94,000 tested, 6.6% active; note: nearly all actives have a fitted effect of over 60% in size
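Viability of HEK 293 cells, plated at 250 cells/well, was judged by cellular ATP after compound treatment for 48 or 72 hr. Luminescence was imaged 10 min after CellTiter-Glo addition at room temperature.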
NIH3T3 tox: Cytotoxic Profiling in NIH 3T3 Cell Line of Diverse Libraries Using Quantitative High-Throughput Screening; NIH 3T3 viability, CellTiter-Glo ATP luminescence, 48-72 h; 94,000 tested, 4.3% active; Potency, µM (highest dose often 96.7 µM), most hits filed as inhibitors; note: nearly all actives have a fitted effect of over 55% in size
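Viability of NIH 3T3 cells after 48 or 72 hr compound treatment at 37 °C was assessed by CellTiter-Glo, with luminescence imaged following a 10 min room-temperature step.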
FLuc inh: Firefly luciferase inhibition profiling of diverse chemical library using quantitative high-throughput screening. Potency, µM (highest dose often 115 µM), usual class: inhibitors. AID 1347043, 2019. Luciferin 4-monooxygenase (Photinus pyralis), P08659. 76,000 tested, 2.5% active. purified P. pyralis luciferase, luminescence, biochemical; note: nearly all actives have a fitted effect of over 65% in size
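Cell-free enzyme assay, 10nM P. pyralis luciferase, luciferin and ATP each at 10uM. Inhibition profiled over a 6-point titration, read as luminescence.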
Of the large screens only hits and unclear results are named; the others gave an inactive call. Unless noted, calls come from the whole dose curve; as a rule, active = well fitted curve in the direction sought with a large enough effect; inconclusive = small, poorly fitted or top-dose-only effect, or another doubt; inactive = no such curve, though single readings can be large; an effect the other way counts as inactive or inconclusive.

COc1ccc(CN2Cc3cc(NC(=O)c4ccc(F)cc4F)ccc3OC(C)C2=O)c(OC)c1 (centres undefined)	HEK cytotox 44.7µM, NIH3T3 tox inconclusive
O=C(Nc1ccc(Cl)cc1)N1CCC2(CC1)C(=O)NCN2Cc1ccc(Cl)cc1	HEK cytotox inconclusive, NIH3T3 tox inconclusive
CC1(C)C(=O)N(CCOc2ccccc2)[C@H]2CN(c3cccc(C(F)(F)F)c3)C[C@@H]2[S+]1(=O)[O-]	HEK cytotox 18µM, NIH3T3 tox 11µM
COc1ccc(-c2cc(N3CCCC(NC(=O)c4cccc(N(C)C)c4)C3)n[nH]2)cc1 (centres undefined)	HEK cytotox inconclusive, NIH3T3 tox inconclusive, FLuc inh 16µM
COc1cccc(NC(=O)O[C@@H]2CO[C@H]3[C@@H]2OC[C@@H]3Nc2nccc(-c3cccc(F)c3)n2)c1	HEK cytotox 44.7µM, NIH3T3 tox inconclusive
O=C(NC1CCCNC1)C1CCN(c2nc(-c3ccccc3)nc3c2CCC3)CC1 (centres undefined)	HEK cytotox inconclusive, NIH3T3 tox 45µM
CCn1c2c(c(=O)n1Cc1ccccc1)CCN(C(=O)c1cccnc1)C2	NIH3T3 tox 50µM
COc1cccc(-c2cn3cc(C(=O)N4CCCCC4)nc3s2)c1	HEK cytotox inconclusive, NIH3T3 tox 40µM (no result: NPR1 antag, FLuc inh)
O=C(c1cccc(OC(F)(F)F)c1)N1CCC(N2CC3CC(C2)[C@H]2CCCC(=O)N2C3)CC1 (some centres undefined)	none
Cc1cnc(-c2ccncc2)n1CC1CN(C(=O)CCc2ccccc2)C1	none (no result: NPR1 antag, FLuc inh)
CNc1ncncc1-c1nc(-c2ccccc2)no1	HEK cytotox inconclusive, NIH3T3 tox inconclusive, FLuc inh inconclusive
Cc1nn2c(c1-c1ccccc1N1CCCC1)N(C(=O)c1cc3ccccc3n1C)CCC2	HEK cytotox 50µM, NIH3T3 tox 35µM
Cc1ccc2nc(NC(=O)C3CC(=O)N(c4n[nH]c5cccc(F)c45)C3)sc2c1 (centres undefined)	HEK cytotox 25µM, NIH3T3 tox 32µM
COc1ccc(CCC(=O)N2Cc3c(C(=O)N4CCCC4)nn(C)c3C2)cc1	none (no result: NPR1 antag, FLuc inh)
O=C(NCc1ccccc1)c1cnc2n1CCN(Cc1ccc(F)cc1)CC2	HEK cytotox 28.2µM, NIH3T3 tox inconclusive
O=C1[C@@H]2C[C@@H](O)CN2C2(CN(Cc3ccc(F)cc3)C2)C(=O)N1Cc1ccccc1	none
COc1ccc(C(=O)N2CCC(CCn3c(C)cnc3-c3cccnc3)CC2)cc1	NIH3T3 tox inconclusive (no result: NPR1 antag, FLuc inh)
CC(=O)N(C)CCc1noc(C2CN(Cc3c(F)cccc3Cl)C2)n1	HEK cytotox 40µM, NIH3T3 tox inconclusive
CNC(=O)c1cc(C)nc2onc(C3CCN(C(=O)C4CC4)C3)c12 (centres undefined)	none (no result: NPR1 antag, FLuc inh)
COc1cccc(CN2Cc3nc(-c4cn[nH]c4)ccc3OCC2=O)c1	HEK cytotox inconclusive, NIH3T3 tox 35µM
CCOC(=O)C1=C(C)N=C2SC=C(CC(=O)Nc3ccc(C)c(C)c3)N2C1c1cccc(OC)c1 (centres undefined)	HEK cytotox 45µM, NIH3T3 tox 40µM
c1cc(Cn2ccc3c(N4CCOCC4)nc(-c4cncnc4)cc32)ccn1	HEK cytotox inconclusive, NIH3T3 tox 10µM
OCC1CN(Cc2ccc(C(F)(F)F)cc2)CC12CCNCC2 (centres undefined)	HEK cytotox inconclusive
Cc1nnc2ccc(N3CCCC(NC(=O)c4ccccc4)C3)nn12 (centres undefined)	none (no result: NPR1 antag, FLuc inh)
Cc1cnc(CCNC(=O)c2ccc(C#N)cc2)n1C1CCCC1	none
CC1(C(=O)NCCN2CCOCC2)CCCc2cnc(NCc3ccccc3)nc21 (centres undefined)	NIH3T3 tox inconclusive
COc1ccccc1CNC(=O)c1cc2n(n1)CC(c1ccc(Cl)cc1)OC2 (centres undefined)	NPR1 antag inconclusive, HEK cytotox 40µM, NIH3T3 tox inconclusive
COc1ccccc1C(=O)NC1CCN(Cc2cccc(-c3ccc(SC)cc3)c2)CC1	HEK cytotox 32µM, NIH3T3 tox 28µM (no result: NPR1 antag, FLuc inh)
Cc1ccc(NC(=O)N2CCc3c(C(=O)NCc4ccncc4)cccc32)cc1	NPR1 antag 13µM, HEK cytotox 32µM, FLuc inh 0.56µM
CCC(OC)C(=O)N1CCN(c2nc(-c3ccccc3)nc3c2CCC3)CC1 (centres undefined)	HEK cytotox inconclusive
CC(=O)N1CCC(C(=O)N2CCC(N3Cc4ccccc4C3=O)CC2)CC1	none (no result: NPR1 antag, FLuc inh)
COc1ccc(-c2cc(C(=O)NCc3c(C)cc(C)[nH]c3=O)c3c(c2)N(C(C)C)CCO3)cc1	HEK cytotox 28µM, NIH3T3 tox inconclusive
CCOC(=O)[C@@H]1[C@H]2c3ccccc3N(CCOC)C(=O)[C@H]2N(C(=O)c2ccccc2)[C@@H]1c1ccccc1	HEK cytotox 35.5µM, NIH3T3 tox inconclusive (no result: NPR1 antag, FLuc inh)
COc1ccc(-c2noc([C@@H]3C[C@H](NS(=O)(=O)c4ccc(F)cc4)CN3C)n2)cc1	HEK cytotox inconclusive, NIH3T3 tox inconclusive, FLuc inh 18µM
Fc1ccc(Nc2cc3c(cn2)CN(Cc2ccccc2)CCN3)cc1	NIH3T3 tox 32µM, FLuc inh inconclusive
O=S(=O)(Cc1noc([C@@H]2C[C@@H](O)CN2Cc2cc3ccccc3o2)n1)c1ccc(F)cc1	HEK cytotox inconclusive
O=C(Nc1cc(-c2ccccn2)nn1-c1ccccc1)c1ccccc1	none (no result: NPR1 antag, FLuc inh)
Cc1ccc(C(=O)NC2CCN(C(=O)c3ccc(-c4cncnc4)cc3)CC2)cc1	none (no result: NPR1 antag, FLuc inh)
COc1ccc(NC(=O)c2cn3cc(-c4ccc(F)cc4)sc3n2)cc1	none (no result: NPR1 antag, FLuc inh)
O=C(CN1C(=O)CNC1=O)NCCc1noc(-c2ccccc2)n1	none
Cc1csc(NC(=O)c2nc(C(O)c3ccccc3)oc2C)n1 (centres undefined)	NPR1 antag inconclusive, HEK cytotox inconclusive, NIH3T3 tox 79.4µM
CCC(=O)N1CCc2c(C(=O)NCc3cc(C)ccc3C)cccc21	none
Cc1ccsc1C(=O)N1CCCn2cc(-c3cccc(C#N)c3)nc21	HEK cytotox inconclusive, FLuc inh 32µM
CN(C)C(=O)c1ccnc(-c2nnc3ccc(NCCc4ccccc4)nn23)c1	HEK cytotox inconclusive
